# Results as given in PubChem BioAssay.
# Values joined by “and” are separate entries in the source; they are usually repeats but may differ in a detail not shown here. Equal entries are not always repeated. Active and inactive are the calls of the source.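 The calls were made as follows, unless noted: active = compounds whose cell count with miR-34 switched on is under 0.7 times the count with it off; inactive = the rest.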
# Tests used:
# [1] = Wnt pathway potentiators raising nuclear beta-catenin – imaging, WNT3A-conditioned medium, mouse C2C12, NPC library, primary screen (AID 1117326; in the data active = nuclear beta-catenin stimulation mostly above about 4.2%, no sharp cut-off; inactive = mostly below about 10%); settings: stronger effect = higher value
# [2] = stimulators of insulin release from INS-1E, primary screen, cell-based, 5 mM glucose, NPC library (AID 1117329;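 active = compound raises insulin release from rat beta cells at 5 mM glucose, no numeric limit stated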); settings: rat INS-1E insulin secretion, at 10 µM, stronger effect = higher value
# [3] = growth inhibition of GSK3B-pretreated HCT116 cells – cell-based, CellTiter-Glo, 0.2 to 20 µM (AID 1117336;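 active = compounds lowering colon cancer cell viability after pretreatment blocking the GSK3B kinase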); settings: HCT116 viability after GSK3B inhibitor, at 20 µM, stronger effect = higher value
# [4] = inhibition of endothelial tube formation, primary screen, imaging, VEGF stimulated, CD31 staining, tube area, NPC library (AID 1117340;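 active = compound that reduces growth-factor-driven endothelial tube area in a mixed cell culture, no cutoff stated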); settings: VEGF-stimulated ADSC/ECFC co-culture, at 10 µM, stronger effect = higher value
# [5] = GLP1 release stimulators, primary, NCI-H716, NPC library (AID 1117341;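 active = compound raises GLP1 secretion from the human gut endocrine cells, with no numeric limit stated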); settings: NCI-H716 cells, at 10 µM, stronger effect = higher value
# [6] = HCT116 colon cancer cell growth inhibition, primary screen, CellTiter-Glo luminescence, NPC library (AID 1117342;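 active = compounds that lower survival of HCT116 colon cancer cells in the luminescence readout, no numeric limit stated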); settings: at 20 µM (top of the series)
# [7] = reduced SW480 viability measured with CellTiter-Glo, NPC library, primary (AID 1117343;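 active = compounds that lower viability of the colon cancer cells in the luminescence readout, with no numeric limit stated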); settings: CellTiter-Glo luminescence; at 20 µM (top of the series) unless noted
# [8] = NPC library primary testing for decreased DLD-1 cell viability via CellTiter-Glo (AID 1117346;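 active = compounds that lower survival of DLD-1 colon cancer cells in the luminescence readout, no cutoff given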); settings: DLD-1 viability, CellTiter-Glo luminescence; at 20 µM (top of the series)
# [9] = EMT-state selective cytotoxicity in co-culture – imaging, PC-3E GFP, TEM4-18 mCherry, primary screen (AID 1345086;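 active = compounds killing one labelled cell type while sparing the other, by normalised counts and ratio limits, not self-fluorescent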;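 as to all read-outs here: cells exposed to compound for 72 h before imaging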;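 as to red/green cell ratio (normalised): normalised mesenchymal count divided by normalised epithelial count so high means epithelial killing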); settings: PC-3E GFP / TEM4-18 mCherry co-culture, imaging cell counts, at 1 µM; for red/green cell ratio (normalised): actives lie on both sides, counts scaled to control wells, 1 = unselective
# [10] = viability loss with induced miR-34 in A549 – imaging, A549 dox-inducible miR-34, nuclei and caspase counts, primary screen (AID 1347080); settings: A549 miR-34 inducible, Hoechst nuclei count, 48 h
# [11] = MELAS cybrid and Rieske KO viability enhancers – cell-based, MELAS cybrids, Rieske KO mouse fibroblasts, CellTiter-Glo, primary screen (AID 1508586;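 active = mean z-score across replicates of 1.96 or higher in either the MELAS or the Rieske mutant cell line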;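 also: z relative to plate mean and SD of compound and empty wells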); settings: low glucose
# [12] = target: NAD(+) hydrolase SARM1 (Homo sapiens) (UniProt Q6SZW1); assay: blocking NAD cleavage by SARM1 SAM-TIR – cell lysate, NAD-Glo luminescence (AID 1508614;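 active = compound whose remaining NAD level is above about 45 nM, limit read from the data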;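 also: higher remaining NAD means stronger inhibition of SARM1 NADase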); settings: SAM-TIR HEK293T lysate NADase, at 1 µM, stronger effect = higher value
# NAD(+) hydrolase SARM1 (Homo sapiens), sequence (Q6SZW1 whole entry, looked up): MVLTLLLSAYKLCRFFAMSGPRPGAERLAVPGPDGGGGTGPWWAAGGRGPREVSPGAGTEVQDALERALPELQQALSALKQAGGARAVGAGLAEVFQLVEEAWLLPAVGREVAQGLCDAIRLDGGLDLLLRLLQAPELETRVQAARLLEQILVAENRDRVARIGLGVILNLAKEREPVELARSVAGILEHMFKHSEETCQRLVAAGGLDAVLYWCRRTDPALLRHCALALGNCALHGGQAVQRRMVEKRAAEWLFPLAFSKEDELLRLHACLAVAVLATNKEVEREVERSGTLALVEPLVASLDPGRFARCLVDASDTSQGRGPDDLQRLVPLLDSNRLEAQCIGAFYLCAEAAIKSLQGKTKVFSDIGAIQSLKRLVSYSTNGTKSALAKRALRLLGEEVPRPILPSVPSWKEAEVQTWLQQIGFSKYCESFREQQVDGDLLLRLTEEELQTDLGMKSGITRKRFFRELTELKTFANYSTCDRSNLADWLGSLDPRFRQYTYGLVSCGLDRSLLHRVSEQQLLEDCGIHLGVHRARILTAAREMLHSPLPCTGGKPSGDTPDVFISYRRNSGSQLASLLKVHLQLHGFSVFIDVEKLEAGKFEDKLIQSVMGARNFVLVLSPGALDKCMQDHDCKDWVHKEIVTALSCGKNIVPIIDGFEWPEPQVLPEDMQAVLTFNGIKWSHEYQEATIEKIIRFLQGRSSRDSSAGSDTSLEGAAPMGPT
# [13] = growth inhibition, single agent or in combination, cell-based, chromothripsis tumors, cisplatin or BGB combos (AID 1671449; in the data active = inhibition above about 80%;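 also: cells exposed for 96 hours; 0% = vehicle DMSO and 100% = killing by high DMSO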); settings: LFS_MB_P medulloblastoma cells
# [14] = growth inhibition, single agent and combos, cell-based, chromothripsis tumors, cisplatin or BGB combos (AID 1671450; in the data active = inhibition above about 80%;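 also: cells exposed to compound for four days; 0% = vehicle DMSO and 100% = cell killing by high DMSO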); settings: HDN33 neuroblastoma cells, stronger effect = higher value
# [15] = growth inhibition, single agents and combos, ICB984, cell-based, cisplatin or BGB combos, synergistic combos for chromothripsis tumors (AID 1671451; call rule not given here;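 also: cells exposed for 96 hours before readout; 0% = vehicle DMSO and 100% = killing by high DMSO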); settings: ICB984 medulloblastoma cells, drug combinations, stronger effect = higher value
# [16] = growth inhibition, single agents and combos, HTB85, cell-based, BGB or cisplatin IC20 combos, synergistic combos for chromothripsis tumors (AID 1671453; in the data active = inhibition above about 80%;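 also: cells exposed for 96 hours before readout; 0% = vehicle DMSO and 100% = high DMSO killing control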); settings: HTB85 osteosarcoma cells, drug combinations, stronger effect = higher value
# [17] = growth inhibition, MDA-MB-436, cell-based, BGB or cisplatin combos, synergistic combos for chromothripsis tumors (AID 1671458; call rule not given here;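 also: cells exposed for 96 hours; 0% = vehicle DMSO and 100% = killing by high DMSO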); settings: MDA-MB-436 breast carcinoma growth inhibition, drug combinations, stronger effect = higher value
# [18] = P. berghei load reduction in hepatocytes – cell-based, HepG2, luciferase luminescence, HepG2 viability, primary screen (AID 624349; in the data active = parasite load remaining mostly below about 12%, no sharp cut-off; inactive = mostly above about 10%;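 also: 100% = mean of DMSO negative control wells on the same plate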); settings: P. berghei liver stage in HepG2, luciferase luminescence, concentration not given here; parasite load remaining: stronger effect = lower value; viability: measured here: HepG2 viability without parasites
# [19] = compounds altering viability of human ES cells (AID 493140; call rule not given here;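 also: cells exposed to compounds for four days before counting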); settings: human embryonic stem cell survival screen; stronger effect = higher value
# [20] = measured here: epithelial PC-3E GFP cell survival
# [21] = measured here: mesenchymal TEM4-18 mCherry cell survival
# [22] = stronger effect = lower value, cell number ratio, induced over uninduced
# [23] = measured here: relative caspase fold change +Dox/-Dox
# [24] = measured here: total cells with miR-34 induction, stronger effect = lower value
# [25] = measured here: total cells without miR-34 induction
# [26] = MELAS cybrid survival, CellTiter-Glo 48 h, stronger effect = higher value
# [27] = Rieske KO mouse fibroblast survival, CellTiter-Glo 72 h
compound,measurement,setting,value
O=c1cc[nH]c(=O)[nH]1,nuclear beta-catenin stimulation,[1]; at 10 µM,2.3% (inactive)
same,nuclear beta-catenin stimulation,"[1]; stimulation, at 2 µM",0.3%
same,insulin secretion stimulation,[2],0% (inactive)
same,viability decrease,[3],0.75% (inactive)
same,tube area decrease,[4],-14.5% (inactive)
same,GLP1 secretion stimulation,[5],-2.6% (inactive)
same,inhibition of viability,[6],1% (inactive)
same,viability decrease (inhibition),[7],8% (inactive)
same,viability decrease (inhibition),[8],3.55% (inactive)
same,red/green cell ratio (normalised),[9],1.11 (inactive)
same,normalised cell number,[9]; [20],1.05
same,normalised cell number,[9]; [21],1.16
same,fold change,[10]; [22],0.956 (inactive) and 0.943 (inactive)
same,fold change,[10]; [23],0.736 and 0.726
same,cell count,[10]; [24],8740 and 8670
same,cell count,[10]; [25],9140 and 9190
same,z-score,[11]; [26],-0.276 (inactive)
same,z-score,[11]; [27],-0.187
same,remaining NAD,[12],10 nM (inactive)
same,inhibition,"[13]; at 0.5 µM, stronger effect = higher value",-22.6% (inactive)
same,inhibition,"[13]; measured here: combination with BGB IC20, at 0.005 µM",-16.6%
same,inhibition,"[13]; measured here: combination with BGB IC40, at 0.005 µM",-38.5%
same,inhibition,"[13]; measured here: combination with BGB IC40, at 0.05 µM",-9.29%
same,inhibition,"[13]; measured here: combination with cisplatin, at 0.5 µM, stronger effect = higher value",-28.9%
same,inhibition,"[13]; measured here: combination with cisplatin, at 5 µM, stronger effect = higher value",-19.9%
same,inhibition,"[14]; BGB combo, at 5 µM",-47.9%
same,inhibition,[14]; at 0.5 µM,-41.6% (inactive)
same,inhibition,"[14]; cisplatin combo, at 5 µM",-56.4%
same,inhibition,"[14]; measured here: with BGB IC20 combination, at 0.5 µM",-36.5%
same,inhibition,"[14]; measured here: with cisplatin IC20 combination, at 0.5 µM",-23.5%
same,inhibition,"[14]; single agent, at 5 µM",-52%
same,inhibition,"[15]; BGB IC20 combo, at 0.005 µM",-14.6%
same,inhibition,"[15]; BGB IC40 combo, at 0.005 µM",-47.1%
same,inhibition,"[15]; BGB IC40 combo, at 0.05 µM",-28.5%
same,inhibition,[15]; at 0.5 µM,-27% (inactive)
same,inhibition,"[15]; cisplatin combo, at 0.05 µM",-28.5%
same,inhibition,"[15]; cisplatin combo, at 0.5 µM",-48.6%
same,inhibition,"[15]; cisplatin combo, at 5 µM",-27.5%
same,inhibition,"[15]; measured here: 5 uM single agent, at 5 µM",-5.8%
same,inhibition,[16]; at 0.5 µM,-37.5% (inactive)
same,inhibition,"[16]; measured here: with BGB IC20, at 0.5 µM",-69.8%
same,inhibition,"[16]; measured here: with BGB IC20, at 5 µM",-35.2%
same,inhibition,"[16]; measured here: with cisplatin IC20, at 0.5 µM",-26.2%
same,inhibition,"[16]; measured here: with cisplatin IC20, at 5 µM",-33.2%
same,inhibition,"[16]; single agent, at 5 µM",-19.7%
same,inhibition,[17]; at 0.5 µM,-27.5% (inactive)
same,inhibition,"[17]; measured here: BGB combination, at 0.5 µM",-30.5%
same,inhibition,"[17]; measured here: BGB combination, at 5 µM",-26.1%
same,inhibition,"[17]; measured here: cisplatin combination, at 0.5 µM",-40.8%
same,inhibition,"[17]; measured here: cisplatin combination, at 5 µM",-24%
CCOc1nc2cccc(C(=O)O)c2n1Cc1ccc(-c2ccccc2-c2nn[nH]n2)cc1,parasite load remaining,[18],51% (inactive)
same,viability,[18],130%
same,nuclear beta-catenin stimulation,[1]; at 10 µM,-1.9% (inactive)
same,nuclear beta-catenin stimulation,"[1]; stimulation, at 2 µM",0.8%
same,insulin secretion stimulation,[2],1.4% (inactive)
same,viability decrease,[3],-7.7% (inactive)
same,tube area decrease,[4],5.3% (inactive)
same,GLP1 secretion stimulation,[5],-1.6% (inactive)
same,inhibition of viability,[6],-9.8% (inactive)
same,viability decrease (inhibition),[7],16.8% (inactive)
same,viability decrease (inhibition),[8],-13% (inactive)
same,red/green cell ratio (normalised),[9],1.24 (inactive)
same,normalised cell number,[9]; [20],1.08
same,normalised cell number,[9]; [21],1.35
same,fold change,[10]; [22],1.02 (inactive) and 0.834 (inactive)
same,fold change,[10]; [23],0.596 and 1.3
same,cell count,[10]; [24],7490 and 8900
same,cell count,[10]; [25],7350 and 10700
same,z-score,[11]; [26],-0.183 (inactive) and 0.664 (inactive) and -0.412 (inactive)
same,z-score,[11]; [27],-0.0185 and -0.257 and -0.953
same,remaining NAD,[12],10 nM (inactive)
N=C(N)N1CCc2ccccc2C1,survival,[19],9.58 (inactive)
same,nuclear beta-catenin stimulation,[1]; at 10 µM,0.5% (inactive)
same,nuclear beta-catenin stimulation,"[1]; stimulation, at 2 µM",0.9%
same,insulin secretion stimulation,[2],1.35% (inactive)
same,viability decrease,[3],12.1% (inactive)
same,tube area decrease,[4],-0.3% (inactive)
same,GLP1 secretion stimulation,[5],3.1% (inactive)
same,inhibition of viability,[6],9.2% (inactive)
same,viability decrease (inhibition),[7],5.1% (inactive)
same,viability decrease (inhibition),[8],0% (inactive)
same,red/green cell ratio (normalised),[9],0.87 (inactive)
same,normalised cell number,[9]; [20],1.22
same,normalised cell number,[9]; [21],1.07
same,fold change,[10]; [22],0.813 (inactive) and 0.913 (inactive) and 0.943 (inactive)
same,fold change,[10]; [23],1.55 and 2.39 and 2.81
same,cell count,[10]; [24],8490 and 11800 and 9640
same,cell count,[10]; [25],10400 and 13000 and 10200
same,z-score,[11]; [26],0.0225 (inactive) and -0.468 (inactive)
same,z-score,[11]; [27],-0.12 and -1.06
same,remaining NAD,[12],10 nM (inactive)
